Rpn11 inh = inhibitors of human proteasome Rpn11. human 26S proteasome, Ub4-pepOG fluorescence polarization; 20S core pre-blocked with epoxomicin. inhibition, % at 20 µM. actives 0.59% (n = 360,000);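 active means inhibition at 20 µM, scaled to each plate's controls, above about 33%, limit read from the data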
CTSL1 counter = cathepsin L1 inhibition, PFM18AAP counter-screen. AID 1906. actives 0.49% (n = 300,000). inhibition, % at 5.96 µM. recombinant F. hepatica cathepsin L1, Z-Leu-Arg-MCA fluorescence;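 active means inhibition above the mean of all tested compounds plus 3 SD, set per screening campaign, cut at about 17% in these data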
TPT1 inhibitor = inhibitors of Candida albicans tRNA 2'-phosphotransferase TPT1. recombinant caTPT1, FP RNA substrate dephosphorylation. actives 0.81% (n = 300,000). inhibition, % at 5 µM. AID 1962;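 active means inhibition above the mean of all tested compounds plus 3 SD, set per screening campaign, cut at about 24% in these data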
CendR NRP1 mod = alters CendR peptide binding to human NRP-1; inhibition, % at 25 µM; AID 602438; FAM-RPARPAR peptide binding to NRP-1, fluorescence polarization; O14786; actives 0.85% (n = 360,000);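 active means inhibition or corrected inhibition above about 18%, plus a signal ratio from 0.5 to 1.5, limit read from the data, passing the limit was not always enough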
Target sequence (O14786 whole entry, looked up): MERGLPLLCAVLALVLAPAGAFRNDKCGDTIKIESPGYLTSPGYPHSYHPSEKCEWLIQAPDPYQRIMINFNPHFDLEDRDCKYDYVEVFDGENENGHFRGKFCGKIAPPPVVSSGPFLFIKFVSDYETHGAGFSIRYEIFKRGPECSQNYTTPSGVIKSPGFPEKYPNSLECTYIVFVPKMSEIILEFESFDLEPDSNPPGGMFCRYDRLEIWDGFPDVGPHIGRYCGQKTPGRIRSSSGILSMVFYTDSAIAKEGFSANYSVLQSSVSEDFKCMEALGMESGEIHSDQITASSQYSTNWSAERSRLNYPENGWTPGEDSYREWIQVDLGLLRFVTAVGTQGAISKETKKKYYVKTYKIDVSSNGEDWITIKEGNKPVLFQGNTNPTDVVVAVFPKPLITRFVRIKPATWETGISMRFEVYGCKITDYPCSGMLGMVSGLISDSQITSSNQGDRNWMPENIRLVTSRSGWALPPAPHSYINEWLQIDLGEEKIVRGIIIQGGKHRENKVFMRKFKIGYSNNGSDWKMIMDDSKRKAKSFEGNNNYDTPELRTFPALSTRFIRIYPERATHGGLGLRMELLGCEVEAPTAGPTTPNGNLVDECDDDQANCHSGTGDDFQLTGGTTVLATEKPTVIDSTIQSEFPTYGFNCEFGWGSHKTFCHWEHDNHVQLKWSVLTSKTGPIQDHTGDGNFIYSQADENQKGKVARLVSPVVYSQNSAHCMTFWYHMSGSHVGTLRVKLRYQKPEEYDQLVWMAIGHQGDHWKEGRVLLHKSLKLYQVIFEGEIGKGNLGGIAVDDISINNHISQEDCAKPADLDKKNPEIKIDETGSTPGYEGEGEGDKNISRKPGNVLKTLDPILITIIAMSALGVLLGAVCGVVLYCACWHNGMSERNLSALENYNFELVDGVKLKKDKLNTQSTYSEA
HNF4A DNA FP = change in binding of human HNF4 alpha to DNA; HNF4a-FITC DNA binding, fluorescence polarization, 1 h; actives 0.3% (n = 360,000); activity change, % at 10 µM; AID 1224865; in the data active means activity change above about 30%, passing the limit was not always enough
PHOSPHO1 block = blocks human PHOSPHO1 phosphatase activity. recombinant PHOSPHO1, absorbance phosphatase assay. inhibition, % at 13.3 µM. actives 1.1% (n = 290,000); in the data active means inhibition above about 60%
caTPT1 confirm = TPT1 (C. albicans) inhibition, confirmation; AID 2149; actives 74% (n = 2,400); inhibition, % at 5 µM; recombinant caTPT1, fluorescence polarization, RNase T1 coupled; shares compounds with TPT1 inhibitor;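 active means inhibition above the primary screen limit, the mean inhibition of all tested compounds plus 3 SD, cut at about 25% in these data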
RNase T1 counter = blocks Aspergillus oryzae RNase T1, a TPT1 counter-screen | shares compounds with TPT1 inhibitor | RNase T1 cleavage, fluorescence polarization, 1536-well | inhibition, % at 5 µM | actives 83% (n = 2,400) | AID 2153;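 active means inhibition above the solvent-only control well mean plus 3 SD, limit set per screening run, cut at about 23% in these data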;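 further: inhibitors block cleavage so intact labeled substrate keeps polarization high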
Large screens that a line does not name were inactive (follow-up assays come after a bar, where shown). In the library only some 3.3% were active in any assay of this set; here they are far more common.

Cc1nnc(N2CCOCC2)c2nn(-c3cccc(Cl)c3)c(C)c12	TPT1 inhibitor 27.7 (not shown: Rpn11 inh) | caTPT1 confirm 68.6 | RNase T1 counter 76.5
CC1(C)CNc2cc(N)ccc2S1	TPT1 inhibitor 61.2 | caTPT1 confirm 31.9 | RNase T1 counter 42.7
CCOc1ccc(-n2ccnc2SCC(=O)Nc2cc(C)on2)cc1	TPT1 inhibitor 118.8 | caTPT1 confirm inactive | RNase T1 counter inactive
CCOC(=O)N1CCN(c2cc(=O)n(-c3cccc(C)c3)c(=O)[nH]2)CC1	TPT1 inhibitor 110.0 | caTPT1 confirm inactive | RNase T1 counter inactive
O=[N+]([O-])c1ccc(Nc2ccccc2)c2nonc12	TPT1 inhibitor 24.7 | caTPT1 confirm 35.0 | RNase T1 counter 50.4
CC(C)N1CC(C(=O)Nc2cc(Cl)cc(Cl)c2)CC1=O (centres undefined)	none
Cc1onc(-c2ccccc2)c1C(=O)OCC(=O)N(C)c1c(N)n(Cc2ccccc2)c(=O)[nH]c1=O	none (no result: PHOSPHO1 block)
Cc1ccc(C)c(Cn2nc3c4ccccc4n(Cc4ccccc4)cc-3c2=O)c1	none (no result: CTSL1 counter, TPT1 inhibitor)
COc1ccc(NC(=O)CSc2ccc3nnc(CCNC(=O)c4ccccc4)n3n2)cc1	TPT1 inhibitor 41 | caTPT1 confirm inactive | RNase T1 counter inactive
COc1ccccc1N(C)S(=O)(=O)c1ccc(C(=O)NCC(C)C)cc1	none
N#C/C(=C\c1ccc(N2CCOCC2)o1)C(=O)Nc1ccc(O)cc1	TPT1 inhibitor active (not shown: Rpn11 inh) | caTPT1 confirm 194.2 | RNase T1 counter 176.2
CCCN1C(=O)S/C(=C/c2ccc(N3CCOCC3)o2)C1=O	TPT1 inhibitor 180 (not shown: Rpn11 inh) | caTPT1 confirm 183 | RNase T1 counter 166
CSc1ccc(CN2CCCC(CNC(=O)c3ccc(F)cc3)C2)cc1 (centres undefined)	none
O=C(O)CSc1cc(C(=O)c2ccccc2O)cn2c(=O)c3c(-c4ccccc4)csc3nc12	none
Cc1ccc2cc(C#N)c(SCC(=O)N3CCCc4ccccc43)nc2c1	none
CCCN1C(=O)S/C(=C\c2ccc(N3CCOCC3)o2)C1=O	TPT1 inhibitor active (not shown: Rpn11 inh) | caTPT1 confirm 188 | RNase T1 counter 169
O=C1c2cccc3cccc(c23)C(=O)N1Cc1cccnc1	none
NS(=O)(=O)c1cc2c(cc1Cl)NC(Cc1ccccc1)NS2(=O)=O (centres undefined)	TPT1 inhibitor 43.4 | caTPT1 confirm inactive | RNase T1 counter inactive
Clc1ccc(Cn2cccc2C2=NCCO2)cc1	none
COc1ccc(CCNC(=O)CSc2nnc(C(C)N(C)C)n2Cc2ccccc2)cc1OC (centres undefined)	TPT1 inhibitor 99.7 | caTPT1 confirm inactive | RNase T1 counter inactive
CN1CCc2c(sc(/N=C/c3cccs3)c2C(N)=O)C1	TPT1 inhibitor 39.3 | caTPT1 confirm 43.0 | RNase T1 counter 56.1
CC(/C=C1\SC(=S)N(NC(=O)c2cccc(O)c2)C1=O)=C\c1ccccc1	none
COc1cccc(-c2cn3nc(C)c(C)nc3n2)c1	TPT1 inhibitor 45.4 | caTPT1 confirm 45.4 | RNase T1 counter 55.4
COC(=O)c1ccccc1NC(=O)Cn1c(CCC(=O)O)ccc1-c1cccs1	TPT1 inhibitor 31.9 | caTPT1 confirm inactive | RNase T1 counter 32.2
O=C(/C=C/c1ccc(Br)cc1)c1ccco1	none
Oc1c(C=Nc2ccccc2)sc2ccccc12	TPT1 inhibitor 100, HNF4A DNA FP 37 (not shown: Rpn11 inh) | caTPT1 confirm 127 | RNase T1 counter 130
CC(C)(C)OC(=O)NCCCCCc1nnc(SCc2c(F)cccc2Cl)o1	none
Cc1cc(C)c(C#N)c(SCC(=O)c2ccccc2)n1	none
O=c1[nH]c2ccccc2nc1/C=C(\O)c1cccs1	TPT1 inhibitor 70.5 | caTPT1 confirm 117.2 | RNase T1 counter 113.8
Cc1ccc(S(=O)(=O)N(C)CCCC(=O)Nc2cccc3ccccc23)cc1	none
CN(C)c1ccc(/C=C/c2ccc3ccccc3n2)cc1	TPT1 inhibitor 60.1 (not shown: Rpn11 inh) | caTPT1 confirm 60.5 | RNase T1 counter 69.7
CCOCC(=O)Nc1ccc(S(=O)(=O)N2CCC(c3nc4ccccc4[nH]3)CC2)cc1	none (no result: PHOSPHO1 block)
N#CC1(C#N)C2=C(CCCC2)NC(c2ccccc2)C1(C#N)C#N (centres undefined)	TPT1 inhibitor 30 (no result: Rpn11 inh, CendR NRP1 mod, HNF4A DNA FP) | caTPT1 confirm 25 | RNase T1 counter 34
Cc1ccc(C2=NC(=O)/C(=C/c3cc(O)c(O)c(Br)c3)S2)cc1	none (no result: CTSL1 counter, TPT1 inhibitor)
Cc1oc(-c2cc(F)ccc2F)nc1CN1CCN(c2ncnc3ccccc23)CC1	none
COc1ccc(/C=C/C=C2\N=C(SC)SC2=O)cc1	TPT1 inhibitor 42.6 | caTPT1 confirm 45.6 | RNase T1 counter 56.2
O=C(CCN1C(=O)/C(=C/c2ccc3c(c2)OCO3)SC1=S)Nc1ccc(C(=O)O)cc1	none
CCN1CCN(Cc2c(O)ccc3c2O/C(=C\C=C\c2ccccc2OC)C3=O)CC1	TPT1 inhibitor 53, HNF4A DNA FP 47 (not shown: Rpn11 inh) | caTPT1 confirm 64 | RNase T1 counter 68
Cc1cc(=O)n2nc(N3CCCC3C(=O)Nc3cccc(Cl)c3C)sc2n1 (centres undefined)	TPT1 inhibitor 30.4 | caTPT1 confirm 92.0 | RNase T1 counter 103.1
CC#CCN(Cc1ccco1)C(=O)C1CCC(=O)N(CCc2cccc(F)c2)C1 (centres undefined)	none (no result: CTSL1 counter, TPT1 inhibitor, PHOSPHO1 block)
COC(=O)c1c(NC(=O)C(C)C)sc(C(=O)N2CCOCC2)c1C	none
N#CCc1nc(C(c2ccccc2)c2ccccc2)no1	TPT1 inhibitor 25.4 (not shown: Rpn11 inh) | caTPT1 confirm inactive | RNase T1 counter 27.8
CC(C)c1ccc(/C=C2\Oc3c(ccc(O)c3CN3CCN(C)CC3)C2=O)cc1	TPT1 inhibitor 37 | caTPT1 confirm 40 | RNase T1 counter 51
Cc1ccc(-c2ccc(/C=N/n3cnnc3)o2)cc1Cl	TPT1 inhibitor 62.1 | caTPT1 confirm inactive | RNase T1 counter inactive
O=C(COc1ccccc1)N(Cc1cccs1)C1CCS(=O)(=O)C1 (centres undefined)	none
O=C(Nc1nc(=O)n(C(=O)C2CC2)s1)c1ccccc1	none
COc1ccc(C(C)=O)c(Oc2ccc(S(=O)(=O)N3CCOCC3)cn2)c1	none (no result: CTSL1 counter, TPT1 inhibitor, PHOSPHO1 block)
C=CCOC(=O)C1=C(C)NC(SCC(=O)NC(=O)OCC)=C(C#N)C1c1cccnc1 (centres undefined)	TPT1 inhibitor 24.7, PHOSPHO1 block 77.5 | caTPT1 confirm inactive | RNase T1 counter 31.2
C=CCOC(=O)C1=C[C@H](C2CCCCC2)C[C@H](OCc2ccc(CO)cc2)O1	none (no result: PHOSPHO1 block)
O=C(O)CCC(=O)Nc1ccc(Br)cc1C(=O)c1ccc(Cl)cc1	none
